Laboratory results taken from PubChem BioAssay AID1159580 (chemical genetic matrix, 2015).
Where “and” joins values, the source holds several entries; their conditions need not be identical. Equal entries are not always repeated. Screen size: about 5,500 compounds; about 2,000 (36%) were called active. Inconclusive results (about 18%) are left out. Cut-off read from the data, not from the text of the source: active = normalized growth mostly below about 0.91 (no sharp cut-off); inconclusive = no clear call, values can overlap the other calls; inactive = mostly above about 0.92. Some of the results follow.

Test: chemical genetic growth profiling, strain panel (AID 1159580);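 note: tested at 20 µM; growth read once vehicle control cultures reached saturation at 30 °C; 1 = growth at the plate median or of vehicle wells; lower values mean less growth of the strain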
Conditions: growth OD

Measured: normalized growth

CC[C@H]1CN2CCC1C[C@@H]2[C@@H](O)c1ccnc2ccc(OC)cc12 (some centres not stated)
inactive: S. cerevisiae deletion strains, locus YAL013W, strain DEP1, stronger effect = lower value 0.997 | S. cerevisiae deletion strains, locus YBR021W, strain FUR4, stronger effect = lower value 0.996 | S. cerevisiae deletion strains, locus YBR229C, strain ROT2, stronger effect = lower value 0.992 | S. cerevisiae deletion strains, locus YCL029C, strain bik1, stronger effect = lower value 1.01 | S. cerevisiae deletion strains, locus YDL035C, strain GPR1, stronger effect = lower value 0.995 | S. cerevisiae deletion strains, locus YDL074C, strain BRE1, stronger effect = lower value 1.01 | S. cerevisiae deletion strains, locus YDL101C, strain DUN1, stronger effect = lower value 0.995 | S. cerevisiae deletion strains, locus YDL134C, strain PPH21, stronger effect = lower value 1.01 | S. cerevisiae deletion strains, locus YDL185W, strain tfp1, stronger effect = lower value 1.01 | S. cerevisiae deletion strains, locus YDL192W, strain arf1, stronger effect = lower value 1.01 | S. cerevisiae deletion strains, locus YDR101C, strain arx1, stronger effect = lower value 1 | S. cerevisiae deletion strains, locus YDR150W, strain NUM1, stronger effect = lower value 1.01 | S. cerevisiae deletion strains, locus YDR162C, strain NBP2, stronger effect = lower value 1 | S. cerevisiae deletion strains, locus YDR318W, strain mcm21, stronger effect = lower value 1.02 | S. cerevisiae deletion strains, locus YDR388W, stronger effect = lower value 1.01 | S. cerevisiae deletion strains, locus YDR502C, strain sam2, stronger effect = lower value 1.04 | S. cerevisiae deletion strains, locus YEL061C, strain CIN8, stronger effect = lower value 1.01 | S. cerevisiae deletion strains, locus YER110C, stronger effect = lower value 1.01 | S. cerevisiae deletion strains, locus YER155C, strain BEM2, stronger effect = lower value 1.01 | S. cerevisiae deletion strains, locus YER167W, strain BCK2, stronger effect = lower value 1 | S. cerevisiae deletion strains, locus YGL078C, strain dbp3, stronger effect = lower value 1.01 | S. cerevisiae deletion strains, locus YGL086W, strain mad1, stronger effect = lower value 1 | S. cerevisiae deletion strains, locus YGL248W, strain PDE1, stronger effect = lower value 0.997 | S. cerevisiae deletion strains, locus YGR078C, strain PAC10, stronger effect = lower value 1 | S. cerevisiae deletion strains, locus YGR135W, strain pre9, stronger effect = lower value 1.01 | S. cerevisiae deletion strains, locus YGR229C, strain SMI1, stronger effect = lower value 0.977 | S. cerevisiae deletion strains, locus YGR252W, strain gcn5, stronger effect = lower value 0.994 | S. cerevisiae deletion strains, locus YHR030C, strain SLT2, stronger effect = lower value 1.01 and 1.04 | S. cerevisiae deletion strains, locus YHR079C, strain IRE1 (second series), stronger effect = lower value 1.01 | S. cerevisiae deletion strains, locus YHR079C, strain IRE1, stronger effect = lower value 1.02 | S. cerevisiae deletion strains, locus YHR094C, strain hxt1, stronger effect = lower value 1.01 | S. cerevisiae deletion strains, locus YHR129C, strain ARP1, stronger effect = lower value 1.01 | S. cerevisiae deletion strains, locus YHR200W, strain rpn10, stronger effect = lower value 1.02 | S. cerevisiae deletion strains, locus YIL066C, strain RNR3, stronger effect = lower value 1 | S. cerevisiae deletion strains, locus YIL073C, strain SPO22, stronger effect = lower value 1.03 | S. cerevisiae deletion strains, locus YIL125W, strain kgd1, stronger effect = lower value 1 | S. cerevisiae deletion strains, locus YIR030C, strain dcg1, stronger effect = lower value 1.01 | S. cerevisiae deletion strains, locus YJL095W, strain BCK1, stronger effect = lower value 1.01 and 1.02 | S. cerevisiae deletion strains, locus YJL134W, strain LCB3, stronger effect = lower value 0.997 | S. cerevisiae deletion strains, locus YJL168C, strain set2, stronger effect = lower value 1.01 | S. cerevisiae deletion strains, locus YJL187C, strain SWE1 (second series), stronger effect = lower value 0.999 | S. cerevisiae deletion strains, locus YJR043C, strain POL32, stronger effect = lower value 1.01 | S. cerevisiae deletion strains, locus YJR066W, strain TOR1, stronger effect = lower value 0.956 | S. cerevisiae deletion strains, locus YJR075W, strain HOC1, stronger effect = lower value 1 | S. cerevisiae deletion strains, locus YKL009W, strain mrt4, stronger effect = lower value 1.08 | S. cerevisiae deletion strains, locus YKL068W, stronger effect = lower value 1.01 | S. cerevisiae deletion strains, locus YKL085W, strain MDH1 (second series), stronger effect = lower value 1.03 | S. cerevisiae deletion strains, locus YKL085W, strain MDH1, stronger effect = lower value 1.03 | S. cerevisiae deletion strains, locus YKL190W, strain CNB1, stronger effect = lower value 1.01 | S. cerevisiae deletion strains, locus YKR001C, strain vps1, stronger effect = lower value 1.02 | S. cerevisiae deletion strains, locus YLR039C, strain RIC1, stronger effect = lower value 1.01 | S. cerevisiae deletion strains, locus YLR058C, strain SHM2, stronger effect = lower value 1 | S. cerevisiae deletion strains, locus YLR102C, strain apc9, stronger effect = lower value 1.01 | S. cerevisiae deletion strains, locus YLR113W, strain HOG1, stronger effect = lower value 1.02 | S. cerevisiae deletion strains, locus YLR262C, strain YPT6, stronger effect = lower value 0.988 | S. cerevisiae deletion strains, locus YLR268W, strain sec22, stronger effect = lower value 1.02 | S. cerevisiae deletion strains, locus YLR330W, strain CHS5, stronger effect = lower value 1 | S. cerevisiae deletion strains, locus YLR342W, strain FKS1 (second series), stronger effect = lower value 0.983 | S. cerevisiae deletion strains, locus YLR371W, strain rom2, stronger effect = lower value 1.01 | S. cerevisiae deletion strains, locus YLR418C, strain cdc73, stronger effect = lower value 1.01 | S. cerevisiae deletion strains, locus YML016C, strain PPZ1, stronger effect = lower value 1 | S. cerevisiae deletion strains, locus YML032C, strain rad52, stronger effect = lower value 1.01 | S. cerevisiae deletion strains, locus YML124C, strain tub3, stronger effect = lower value 1.01 | S. cerevisiae deletion strains, locus YMR078C, strain ctf18, stronger effect = lower value 1.03 | S. cerevisiae deletion strains, locus YMR223W, strain ubp8, stronger effect = lower value 0.996 | S. cerevisiae deletion strains, locus YMR263W, strain SAP30, stronger effect = lower value 1.02 | S. cerevisiae deletion strains, locus YMR307W, strain GAS1, stronger effect = lower value 0.95 | S. cerevisiae deletion strains, locus YNL067W, strain RPL9B, stronger effect = lower value 1.01 | S. cerevisiae deletion strains, locus YNL128W, strain TEP1, stronger effect = lower value 1.01 | S. cerevisiae deletion strains, locus YNL153C, strain GIM3, stronger effect = lower value 1 | S. cerevisiae deletion strains, locus YNL183C, strain NPR1, stronger effect = lower value 0.942 | S. cerevisiae deletion strains, locus YNL233W, strain BNI4, stronger effect = lower value 1 | S. cerevisiae deletion strains, locus YNL250W, strain rad50, stronger effect = lower value 1.01 | S. cerevisiae deletion strains, locus YNL271C, strain bni1, stronger effect = lower value 1.01 | S. cerevisiae deletion strains, locus YNL298W, strain CLA4, stronger effect = lower value 1.01 | S. cerevisiae deletion strains, locus YNL307C, strain MCK1, stronger effect = lower value 1.01 | S. cerevisiae deletion strains, locus YNL322C, strain KRE1, stronger effect = lower value 1 | S. cerevisiae deletion strains, locus YNR052C, strain pop2, stronger effect = lower value 1.02 | S. cerevisiae deletion strains, locus YOL006C, strain TOP1, stronger effect = lower value 1.02 | S. cerevisiae deletion strains, locus YOL012C, strain htz1 0.815 | S. cerevisiae deletion strains, locus YOL147C, strain pex11, stronger effect = lower value 1.01 | S. cerevisiae deletion strains, locus YOR061W, strain CKA2, stronger effect = lower value 1.01 | S. cerevisiae deletion strains, locus YOR069W, strain VPS5, stronger effect = lower value 0.998 | S. cerevisiae deletion strains, locus YOR136W, strain idh2, stronger effect = lower value 1.02 | S. cerevisiae deletion strains, locus YOR144C, strain elg1, stronger effect = lower value 1.01 | S. cerevisiae deletion strains, locus YOR184W, strain ser1, stronger effect = lower value 1.01 | S. cerevisiae deletion strains, locus YOR231W, strain MKK1, stronger effect = lower value 1.03 | S. cerevisiae deletion strains, locus YOR316C, strain cot1, stronger effect = lower value 1.01 | S. cerevisiae deletion strains, locus YPL055C, strain LGE1, stronger effect = lower value 0.993 | S. cerevisiae deletion strains, locus YPL241C, strain CIN2, stronger effect = lower value 0.997 | S. cerevisiae deletion strains, locus YPL256C, strain CLN2, stronger effect = lower value 1.02 | S. cerevisiae deletion strains, locus YPR119W, strain clb2, stronger effect = lower value 1.01 | S. cerevisiae deletion strains, locus YPR141C, strain kar3, stronger effect = lower value 1.01 | S. cerevisiae deletion strains, locus YPR163C, strain tif3, stronger effect = lower value 1.02 | S. cerevisiae deletion strains, locus YPR167C, strain met16, stronger effect = lower value 1.01 | S. cerevisiae deletion strains, strain wtn01, stronger effect = lower value 1.03 | S. cerevisiae strains, strain wild type, stronger effect = lower value 0.999
